# In all, about 360,000 compounds went through this assay and about 2,600 (0.72%) were called active. Not shown: some 5% with an inconclusive outcome. The entries come from a sample that favours actives as a whole. Unmarked numbers belong to inactive results. Calls come from the whole dose curve; as a rule, active = well fitted inhibition curve with a large enough effect; inconclusive = small, poorly fitted or top-dose-only effect; inactive = no such curve, though single readings can be large or run the other way.
# Experiment: Primary qHTS for Inhibitors of ATXN expression; note: nearly all actives have a fitted effect of over 55% in size
# Settings: HEK-293 ATXN2-luciferase reporter, luminescence, 24 h; series mostly up to 57 µM; activity change, negative = inhibition: at the top concentration
# Source text: University of Utah School of Medicine, Salt Lake City, Utah
# Spinocerebellar ataxia type 2 (SCA2) is a multisystem neurodegenerative disease caused by a dominantly acting mutation leading to expansion of a polyQ domain in the ataxin-2 protein (ATXN2). SCA2 patients develop progressive ataxia and later lose function in other neuronal systems. Prominent parkinsonian signs develop in some patients. Like many neurodegenerative disorders, no symptomatic or disease-modifying treatments are known.
# The primary objective of the proposed research is to identify compounds inhibiting ATXN2 expression and to test them for efficacy in SCA2 mouse models. We have developed a cell-based assay paired with an in vivo mouse model using identical luciferase expression constructs. This approach takes advantage of an ATXN2-luciferase transgene, with the luciferase gene flanked by the upstream and downstream portions of the ATXN2 gene. Here we describe a 5-7 dose quantitative high thoroughput screen (qHTS) for compounds lowering ATXN2 expression. We screened the NIH Molecular Libraries Small Molecule Repository (MLSMR) and NCGC's mechanistically annotated (MIPE) and drug repurposing (NPC) collections of compounds for lowering expression of an ATXN2-luciferase reporter in HEK-293 cells. The assay is a multiplexed cell viability assay to ensure target reduction in the absence of cytotoxicity. Secondary qHTS assays included a CMV-luciferase reporter expressed in HEK-293 cells as well as a biochemical assay using recombinant luciferase to detect inhibitors of the reporter enzyme. Compounds that inhibit ATXN2 expression but is not cytotoxic were selected for confirmatory and secondary screens.
# PROTOCOL TABLE (as described by Inglese J, Shamu CE and Guy RK. 2007)
# SEQUENCE No. (e.g., 1, 2, 3, etc.); […] (e.g., Cells, Incubation, Reagent, etc.); VALUE; DESCRIPTION.
# 1; Cells; 4 uL; white, solid bottom, 1536-well Greiner assay plate.
# 2; Incubation; 2 hr; 37 degree C in 5% humidified CO2.
# 3; Compounds; 23 nL; Kalypsis pintool (Wako USA) equipped with a 1536-well pin head.
# 4; Incubation; 24 hr; 37 degree C in 5% humidified CO2.
# 5; Reagent; 1 uL; Gly-Phe-7-Amino-4-trifluoromethylcoumarin.
# 6; Incubation; 30 min; 37 degree C in 5% humidified CO2.
# 7; Detection; Fluorescence; ViewLux plate reader (PerkinElmer).
# 8; Reagent; 3 uL; SteadyGlo luciferase solution (Promega).
# 9; Incubation; 5 min; room temperature.
# 10; Detection; Luminescence; ViewLux plate reader (PerkinElmer).
# NOTES (numbers refer to Sequence numbers above)
# 1. S2 cells expressing ATXN2-luciferase reporter were suspended in phenol-red free DMEM and dispensed in assay plates using a Multidrop Combi dispenser (Thermo Fisher Scientific).
# 2. Assay plates were incubated. Evaporation was prevented by covering assay plates with metal lids containing holes to allow gas diffusion.
# 3. Compounds were added in a dose response manner with the final concentrations of 57, 11.4, 2.28, 0.46, 0.091, 0.018, 0.0037 uM. Vehicle-only plates, with DMSO being pin-transferred to columns 5-48, were inserted uniformly at the beginning and the end of each library to monitor and record any shifts in assay performance.
# 5. 125 uM Gly-Phe-7-Amino-4-trifluoromethylcoumarin (MP Biomedicals) working concentration was used at a final concentration of 25 uM.
# 7. To assess cell viability; the assay plates were read using the ViewLux high-throughput CCD imager (PerkinElmer), wherein single end-point fluorescence measurement was acquired (excitation 405/10; emission 540/25 nm).
# 8. Detection reagent SteadyGlo Luciferase (Promega) was added to the assay plate.
# 10. Luminescence is then measured on the ViewLux imager equipped with a clear emission filter using a 2 sec exposure. All screening operations were performed on a fully integrated robotic system (Kalypsys) containing one RX-130 and two RX-90 anthropomorphic robotic arms (Staubli).
# […]
# % is set by controls: 0 for no effect and ±100 for the full control effect; potency is the fitted concentration of half-maximal effect.
Structure (SMILES),Potency,"activity change, negative = inhibition [%]"
CCOc1ccc(CNCCSc2nnnn2C)cc1,–,8.83
Oc1ccc2ccccc2c1N=Nc1nccs1,3.55 µM (active),–
CO[C@H]1O[C@@H]2O[C@@]3(C)CC[C@@H]4[C@@H](C)CC[C@@H]([C@H]1C)[C@@]24OO3,–,-21.4
CCOC(=O)Cn1c(=O)n(-c2ccccc2OC)c2nc(-c3cccc(F)c3)nc(C(N)=O)c21,–,-23.1
Cc1ccccc1-c1nc(SCC(=O)N(C)c2ccccc2)c2c(=O)n(C)c(=O)n(C)c2n1,–,6
COc1ccc(C(=O)NC2=NCCS2)c(OC)c1,–,-24.2
Cc1ccc2[nH]c(=O)c(CN(CCCN(C)C)C(=O)Nc3cccc(Cl)c3)cc2c1,15.8 µM (active),–
CC(Oc1ccc(Br)cc1)C(=O)NC1CCCCCC1 (stereo not given),–,-17.4
CCOC(=O)c1ccc(-c2ccc3ncnc(N(C)Cc4sccc4C)c3c2)o1,–,14.4
CC(OC(=O)c1ccc(Cl)cc1O)C(=O)NCCC1=CCCCC1 (stereo not given),–,5.4
c1ccc2c(c1)C(=NC1CCCCC1)NC2=NC1CCCCC1,28.2 µM (active),–
O=c1c2ccccc2ncn1/N=C/c1ccccc1,–,8.36
COc1ccc(Cn2ccc3nc(C)c(C(=O)Nc4ccc(C)c(F)c4)cc3c2=O)cc1,–,0.351
CCOc1ccc(NS(=O)(=O)c2ccc(N)cc2)nn1,–,8.26
CCC(=O)N1CCc2cc(Br)cc(S(=O)(=O)CCC(=O)NCc3ccccc3OC)c21,–,-9.55
COc1cccc(-c2cccc(NC(=O)C3CCN(C4CCC4)CC3)c2)c1,–,3.94
CCc1ccc(Nc2nn3c(=O)c4cc5c(cc4nc3s2)OCO5)cc1,–,8.02
C/C(=N\NC(=O)Cc1ccc(Cl)cc1)c1ccccn1,3.16 µM (active),–
CN(C)CCN(C(=O)C1=COCCO1)c1nc2ccc(Cl)cc2s1,–,-17.5
CCc1nc2c(OCCC3CCCCC3)cccn2c1N(C)C(=O)c1ccco1,–,0
CCC(=O)Nc1c(C(=O)N2CCN(c3ccc(F)cc3)CC2)oc2ccccc12,–,2.94
Cc1nn(-c2ccc(F)cc2)c(-n2cccc2)c1C(=O)N1CCN(c2ccccc2)CC1,–,-12.5
Cc1cn(C)c(CC(=O)NCc2ccc(Cl)cc2)c1C(=O)O,–,12.4
CC(O)CNCCOc1cccc(Oc2ccccc2)c1 (stereo not given),–,-14.2
COCCCN1CCC(NC(=O)c2cc(Cl)c(N)c3c2OCC3)CC1,inactive,–

Structure (SMILES),Potency,"activity change, negative = inhibition [%]"
COc1ccc(C(O)c2nc(-c3ccc(OC)nc3)cs2)cc1 (stereo not given),–,5.41
Cc1ccc(C(=O)Nc2cccc(C(F)(F)F)c2)cc1Nc1nc(-c2cccnc2)nc2c1cnn2C,24.3 µM (active),–
O=C(N/N=C\c1ccc(Br)cc1)c1ccc(Cn2cccn2)o1,–,33.9
NC(N)=N/N=C/c1ccc(OCc2ccc(Cl)cc2Cl)cc1,22.4 µM (active),–
CN(C)CCNC(=O)Nc1cccc(Cl)c1Cl,–,1.81
O=C1NC[C@H](Cc2ccc(O)cc2)N(C[C@@H]2CCCN2C[C@H](Cc2ccccc2)N2C[C@H](Cc3ccccc3)N(CC3CCCCC3)C(=O)C2=O)C1=O,–,-3.12
CCCS(=O)(=O)N1CCC(n2c(C(F)(F)F)nc3cccnc32)CC1,–,-14.9
CSc1nc(-c2ccccc2Cl)nc2c1Cc1c(CO)cnc(C)c1O2,–,-8.24
O=C(Nc1ccccn1)C1CCN(S(=O)(=O)c2ccccc2)CC1,–,30.1
Cc1cccn2c(=O)c3cc(C(=O)NC(C)c4ccccc4)c(=N)n(CCCO)c3nc12 (stereo not given),–,3.42
Cc1cc(NC(=O)/C=C/C(=O)N(c2ccccc2C)C(C(=O)NC2CCCC2)c2ccc(F)cc2)no1 (stereo not given),10 µM (active),–
CCCOc1ccc(C(=O)C(CCC(CNCC)C(=O)c2ccc(OCCC)cc2)CNCC)cc1 (stereo not given),17.8 µM (active),–
OCCC#Cc1ccc(N2C(c3ccsc3)=Cc3ccc(F)cc3C2c2c[nH]c3ccccc23)cc1 (stereo not given),–,-24.8
CCC(=O)N1CCc2cc(S(=O)(=O)NCCC(=O)Nc3cccc(C)c3C)ccc21,–,10.8
CC1(C)[C@H](O[C@H]2O[C@H](C(=O)O)[C@@H](O)[C@H](O)[C@H]2O[C@@H]2O[C@H](C(=O)O)[C@@H](O)[C@H](O)[C@H]2O)CC[C@@]2(C)[C@H]1CC[C@]1(C)[C@H]2C(=O)C=C2[C@H]3C[C@@](C)(C(=O)O)CC[C@]3(C)CC[C@]21C,–,-2.97
COc1cc(OC)c(NC(=O)c2cnc(N3CCCC3)nc2C)cc1Cl,–,1.88
Cc1cc(C)cc(Nc2ncnc3onc(-c4ccc(F)cc4)c23)c1,–,-1.61
Cc1ccc(C)c(N2CCN(C(=O)CCc3nc4ccccc4[nH]3)CC2)c1,–,-22.2
COc1ccc(NC(=O)C2CCCN(S(=O)(=O)c3c(C)[nH]c(=O)[nH]c3=O)C2)c(OC)c1 (stereo not given),–,-1.52
CCC(C)N(C(=O)CSc1nnnn1-c1ccccc1OC)C1CCS(=O)(=O)C1 (stereo not given),–,1.29
Cc1ccc(-n2c(SCC(=O)N/N=C/C=C/c3ccccc3[N+](=O)[O-])nc3ccccc3c2=O)cc1,–,-2.09
CC1CCCCC1NC(=O)/C(C#N)=C/C=C/c1ccccc1[N+](=O)[O-] (stereo not given),3.16 µM (active),–
COc1cccc2sc(N(CCCN(C)C)C(=O)C(c3ccccc3)c3ccccc3)nc12,22.4 µM (active),–
CC(NCc1ccc2c(c1)nc(NC(=O)c1ccc(-c3cn[nH]c3)s1)n2CC(C)(C)O)C(C)(C)C (stereo not given),0.968 µM (active),–
CCCC(O)(CCC)C(=O)NN(C(=O)CCl)c1cccc(C)c1,21.2 µM (active),–
